Test systems include HCT-15 colon; HT29 colon; SNB-75 CNS; SNB-19 CNS; U251 CNS; PC-3 prostate; SK-MEL-5 melanoma; UACC-62 melanoma; LOX IMVI melanoma; SK-MEL-28 melanoma; SK-MEL-2 melanoma; EKVX NSCLC; SN12C renal; UO-31 renal; TK-10 renal; ACHN renal; CAKI-1 renal; CCRF-CEM leukemia; MOLT-4 leukemia; A498 renal.
Test in all cases: NCI-60 one-dose screen, 48 h (100 = growth as untreated, 0 = no growth, -100 = all killed)
Details in all cases: 10 µM unless noted

Compounds without any hit were thinned out: in the full panel of roughly 83,000, 20% have a hit.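 Percent growth is the endpoint: 0 to 100 indicates growth inhibition (40 means 60% inhibition), 0 means no net growth, and negative values indicate cell death.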 Values without a mark were called inactive. Active and inactive are the calls of the source. The calls were made as follows: active = growth percent below 10; inactive = the rest.

In the case of `COc1ccc2c(c1)C=CC(C#N)N2C(=O)c1ccccc1` (centres undefined), the growth with HCT-15 colon was 9.74% (active); with HT29 colon, 5.77% (active); with SNB-75 CNS, -14.7% (active); in the experiment with SNB-19 CNS it was 43.8%; with U251 CNS, 28.6%; with PC-3 prostate it was 19%. Moreover, the growth was -6.27% (active) in the experiment with SK-MEL-5 melanoma; 26.3% in the experiment with UACC-62 melanoma; 20% in the experiment with LOX IMVI melanoma; 58.9% in the experiment with SK-MEL-28 melanoma; 67.4% in the experiment with SK-MEL-2 melanoma; 49.8% in the experiment on EKVX NSCLC. Besides, the growth in the experiment on SN12C renal is 38.4%; with UO-31 renal, 53%; in the experiment with TK-10 renal it was 70.9%; in the experiment on ACHN renal it was 33.9%; in the experiment with CAKI-1 renal, 23.6%; in the experiment with CCRF-CEM leukemia, 15.2%. Further, in the experiment with MOLT-4 leukemia, the growth is 11.9%.
As to `Cn1cc(C=O)c2ccccc21`, the growth is 103% with HCT-15 colon; 100% in the experiment on HT29 colon; 80% in the experiment on SNB-75 CNS; 100% in the experiment with SNB-19 CNS; 98.5% in the experiment with U251 CNS; 83.4% in the experiment on PC-3 prostate. Moreover, the growth is 99.4% in the experiment on SK-MEL-5 melanoma; 106% in the experiment with UACC-62 melanoma; 88.4% in the experiment on LOX IMVI melanoma; 109% in the experiment with SK-MEL-28 melanoma; 109% in the experiment on SK-MEL-2 melanoma; 91.7% in the experiment with SN12C renal. Besides, the growth in the experiment on UO-31 renal was 60.6%; in the experiment with TK-10 renal, 102%; with ACHN renal it was 93.5%; with CAKI-1 renal it was 94.6%; with A498 renal, 95.4%; in the experiment on CCRF-CEM leukemia it was 90.6%. Also, the growth in the experiment with MOLT-4 leukemia is 92%.
As to `c1cc(-c2ccc3c(c2)OCO3)n2nccc2n1`, the growth in the experiment on HCT-15 colon is 97.2%; in the experiment on HT29 colon, 103%; with SNB-75 CNS, 84.5%; in the experiment with SNB-19 CNS, 101%; in the experiment with U251 CNS, 95.8%; with PC-3 prostate, 93.9%. Besides, the growth in the experiment with SK-MEL-5 melanoma was 98.2%; with UACC-62 melanoma, 113%; in the experiment on LOX IMVI melanoma, 102%; in the experiment on SK-MEL-28 melanoma, 105%; in the experiment with SK-MEL-2 melanoma, 108%; with SN12C renal it was 108%. Also, the growth is 90.9% with UO-31 renal; 104% with TK-10 renal; 98.2% in the experiment on ACHN renal; 94.4% with CAKI-1 renal; 81.5% in the experiment with A498 renal; 100% in the experiment with CCRF-CEM leukemia. Besides, the growth in the experiment with MOLT-4 leukemia was 97.1%.
In the case of `COc1cc(C2C=C(C)N=C3SC(C)=NN32)cc(OC)c1OC` (centres undefined), the growth was 95.8% in the experiment on HCT-15 colon; 102% with HT29 colon; 82.5% in the experiment with SNB-75 CNS; 100% in the experiment on SNB-19 CNS; 100% in the experiment on U251 CNS; 95.3% with PC-3 prostate. For the same compound, the growth was 101% in the experiment on SK-MEL-5 melanoma; 107% in the experiment with UACC-62 melanoma; 96.3% in the experiment on LOX IMVI melanoma; 119% with SK-MEL-28 melanoma; 107% in the experiment with SK-MEL-2 melanoma; 109% with SN12C renal. For the same compound, the growth was 72% with UO-31 renal; 102% in the experiment with TK-10 renal; 103% in the experiment on ACHN renal; 103% in the experiment on CAKI-1 renal; 81.8% in the experiment on A498 renal; 91.8% with CCRF-CEM leukemia.
With `CCC1CCc2nc3sc(C(=O)Nc4ccccc4F)c(N)c3cc2C1` (centres undefined), the growth was 35.3% with HCT-15 colon; 39.5% in the experiment with HT29 colon; 66.1% in the experiment on SNB-75 CNS; 76% in the experiment with SNB-19 CNS; 65.5% in the experiment on U251 CNS; 67.3% with PC-3 prostate. For the same compound, the growth is 40.2% in the experiment on SK-MEL-5 melanoma; 47.9% in the experiment with UACC-62 melanoma; 62.8% in the experiment with LOX IMVI melanoma; 59.9% in the experiment on SK-MEL-28 melanoma; 52.1% in the experiment with SK-MEL-2 melanoma; 89.8% with SN12C renal. Moreover, the growth is 77.5% in the experiment with UO-31 renal; 73.7% in the experiment with TK-10 renal; 69.4% in the experiment with ACHN renal; 53.2% in the experiment with CAKI-1 renal; 44.7% in the experiment with A498 renal.
In the case of `COc1ccc(/C=N/NC(=O)Cn2c(Cc3cccc4ccccc34)nc3ccccc32)cc1`, the growth with HCT-15 colon was 95.7%; with HT29 colon, 108%; in the experiment on SNB-75 CNS, 102%; with SNB-19 CNS, 92.2%; in the experiment with U251 CNS, 99.7%; with PC-3 prostate it was 83.2%. Also, the growth with SK-MEL-5 melanoma is 96.1%; in the experiment with UACC-62 melanoma, 87.7%; with LOX IMVI melanoma, 88.3%; in the experiment on SK-MEL-28 melanoma, 109%; with SK-MEL-2 melanoma it was 99.5%; with SN12C renal, 93.1%. Moreover, the growth with UO-31 renal is 72.1%; in the experiment with TK-10 renal, 105%; in the experiment with ACHN renal, 107%; in the experiment with CAKI-1 renal, 83.8%; in the experiment with A498 renal it was 85.5%; in the experiment on CCRF-CEM leukemia, 91%. Also, the growth in the experiment on MOLT-4 leukemia was 69.5%.
For `CCSc1nnc(NC(=O)Cc2ccc(Cl)cc2)s1`, the growth is 98.3% with HCT-15 colon; 114% with HT29 colon; 106% with SNB-75 CNS; 97.4% in the experiment on SNB-19 CNS; 98.7% in the experiment on U251 CNS; 101% in the experiment with PC-3 prostate. Also, the growth in the experiment on SK-MEL-5 melanoma was 107%; in the experiment with UACC-62 melanoma it was 97%; in the experiment with LOX IMVI melanoma, 97.1%; with SK-MEL-28 melanoma, 113%; in the experiment with SK-MEL-2 melanoma it was 73.4%; in the experiment on EKVX NSCLC it was 103%. Besides, the growth with SN12C renal is 105%; in the experiment with UO-31 renal, 40%; with TK-10 renal, 113%; in the experiment with ACHN renal it was 103%; in the experiment with CAKI-1 renal it was 102%; with CCRF-CEM leukemia, 87.9%. In the experiment on MOLT-4 leukemia, the growth is 103%.
As to `COc1cc(NC(=O)CSc2nc3ccc(C)cc3c(=O)n2-c2ccccc2)cc(OC)c1OC`, the growth with HCT-15 colon was 81.1%; with HT29 colon it was 109%; in the experiment on SNB-75 CNS, 57.4%; with SNB-19 CNS, 88%; in the experiment with U251 CNS, 93.9%; with PC-3 prostate, 82%. In addition, the growth is 77.8% in the experiment on SK-MEL-5 melanoma; 77.5% with UACC-62 melanoma; 75.9% with LOX IMVI melanoma; 83.7% in the experiment with SK-MEL-28 melanoma; 86.5% with SK-MEL-2 melanoma; 92.8% in the experiment with SN12C renal. The growth in the experiment with UO-31 renal was 51%; in the experiment on TK-10 renal, 104%; in the experiment with ACHN renal, 90.2%; in the experiment with CAKI-1 renal it was 88.4%; in the experiment on A498 renal it was 62.7%; in the experiment on CCRF-CEM leukemia, 83.9%. In the experiment with MOLT-4 leukemia, the growth was 59.2%.

These data come from PubChem BioAssay (NCI).
